This passage reports Potency results from PubChem BioAssay (NCATS).

One experiment relates to C33A. Briefly: Primary qHTS to identify gynecologic anti-cancer compounds using libraries of approved drugs and bioactive compounds (AID 1345084). Further: nearly all actives have a fitted effect of over 55% in size. Conditions: Gynecologic cancer cell panel viability, ATPlite luminescence, 48 h; series mostly up to 57.5 µM. Summed up: (§1)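 48 h compound exposure at 37 C, 5% CO2; five-point qHTS. ATPlite luminescence readout of cell ATP.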
(In general: Quantitative high-throughput screening tests each substance at several concentrations.)

Another experiment relates to CASKI. The description is as above. As to conditions: Gynecologic cancer cell panel viability, ATPlite luminescence, 48 h; series mostly up to 57.5 µM. Summed up: as §1
(In general: ATP-based viability assays read luminescence as a measure of living cells.)

Another experiment relates to HeLa. Described as above. Conditions: Gynecologic cancer cell panel viability, ATPlite luminescence, 48 h; series mostly up to 57.5 µM. Summed up:
as §1

For a further experiment, the system named is Hek293T. Described as above. Conditions: Gynecologic cancer cell panel viability, ATPlite luminescence, 48 h, control line for the selectivity index; series mostly up to 57.5 µM. Put shortly:
as §1

For a further experiment, the system named is JEG-3. The description is as above. As to conditions: Gynecologic cancer cell panel viability, ATPlite luminescence, 48 h; series mostly up to 57.5 µM. Summed up: as §1
The test system of the next experiment is OV90. Described as above. As to conditions: Gynecologic cancer cell panel viability, ATPlite luminescence, 48 h; series mostly up to 57.5 µM. Put shortly:
as §1

Another experiment has as its system PA-1. The experiment is described as above. As to conditions: Gynecologic cancer cell panel viability, ATPlite luminescence, 48 h; series mostly up to 57.5 µM. Summed up: as §1
Another experiment relates to Tov112D. The experiment is described as above. Conditions: Gynecologic cancer cell panel viability, ATPlite luminescence, 48 h; series mostly up to 57.5 µM. Put shortly: as §1
Another experiment has as its system Es-2. Described as above. Conditions: Gynecologic cancer cell panel viability, ATPlite luminescence, 48 h; series mostly up to 57.5 µM. Put shortly:
as §1

The next experiment relates to Tov-21-G. The experiment is described as above. Conditions: Gynecologic cancer cell panel viability, ATPlite luminescence, 48 h; series mostly up to 57.5 µM. Put shortly:
as §1

The test system of a further experiment is SKOV3. The experiment is described as above. As to conditions: Gynecologic cancer cell panel viability, ATPlite luminescence, 48 h; series mostly up to 57.5 µM. Summed up: as §1
A short description of experiment [1]: qHTS assay to identify inhibitors of the type 1 interferon - major histocompatibility complex class I in skeletal muscle: Counter screen cell viability and HiBit confirmation (AID 1347412). Further: nearly all actives have a fitted effect of over 60% in size. Conditions: iHSKM muscle cells + IFN-b, HiBiT or CellTiter-Glo, 24 h. Put shortly:
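HLA-B*08:01–HiBiT knock-in immortalized human myoblasts (C25cl48) stimulated with 4.0 ng/ml human IFN-beta and dosed with compound in a 12-point 1:3 titration (top final 46 uM). After 24 hrs at 37 C, HiBiT lytic luminescence or CellTiter Glo ATP read out.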

Structures are written as SMILES. Results filed as inconclusive are left out. Values without a mark were called inactive. Calls of active or inactive are those of the source. The call rests on the fitted dose curve; in most records, active means well fitted curve in the direction sought with a large enough effect; inconclusive means small, poorly fitted or top-dose-only effect, or another doubt; inactive means no such curve, though single readings can be large; an effect the other way counts as inactive or inconclusive.
Potency means the concentration at half of the fitted maximal effect.

`NCc1ccc(Nc2ncc(F)c(Nc3ccccc3)n2)cc1`: the Potency result in the experiment on C33A, with CASKI, in the experiment on Hek293T, in the experiment with JEG-3, in the experiment with OV90 and in the experiment with Tov112D was “inactive” throughout. Further, the Potency with HeLa was 15.8 µM (active); with PA-1, 12.6 µM (active).
On to `N#Cc1c(Oc2ccc(F)c(NC(=O)Cc3cccc(C(F)(F)F)c3)c2)ccc2nc(NC(=O)C3CC3)sc12`, for which the Potency result in the experiment with C33A is “inactive”. For the same molecule, the Potency in the experiment with Es-2 was 5.62 µM (active); in the experiment on HeLa, 10 µM (active); in the experiment on OV90, 1.58 µM (active); in the experiment with PA-1, 8.91 µM (active); in the experiment on Tov-21-G it was 7.94 µM (active).
As to `Cc1cc(N(C)C)ccc1-c1nc2ccc(-c3nc4ccc(N5CCN(C)CC5)cc4[nH]3)cc2[nH]1`, the Potency entry with C33A, in the experiment on Es-2, in the experiment with HeLa, in the experiment on Hek293T, in the experiment with JEG-3 and with OV90 was “inactive” throughout. The Potency entry with Tov-21-G and with Tov112D was “inactive” throughout.
On to `C=CC(=O)N1CCN(C(=O)CNc2cc(I)c(Cl)cc2O)CC1`, for which the Potency result with C33A, in the experiment on Es-2, in the experiment with HeLa, with Hek293T, in the experiment on JEG-3 and in the experiment on OV90 was “inactive” each time. The Potency result in the experiment on PA-1, with SKOV3, in the experiment on Tov-21-G and in the experiment on Tov112D was “inactive” throughout.
As for `CCCN1CCC(c2cccc(S(C)(=O)=O)c2)CC1`, the Potency result in the experiment with C33A, in the experiment on Es-2, in the experiment on HeLa, in the experiment on Hek293T and with OV90 was “inactive” each time.
In the case of `CC[C@H](CO)Nc1nc(NCc2ccc(-c3ccccn3)cc2)c2ncn(C(C)C)c2n1`, the Potency was 1.26 µM (active) with C33A; 2.51 µM (active) with CASKI; 0.794 µM (active) in the experiment with Es-2; 3.16 µM (active) with HeLa; 1 µM (active) in the experiment on PA-1; 1.78 µM (active) with Tov112D.
`COc1cc(Br)c(Nc2nc(-c3c(C)nc4ncccn34)cs2)c(Br)c1`: the Potency entry with C33A and in the experiment with CASKI was “inactive” throughout. The Potency in the experiment with Es-2 was 8.91 µM (active); in the experiment with PA-1, 4.47 µM (active); with SKOV3 it was 8.91 µM (active); in the experiment on Tov-21-G, 10 µM (active).
For `CCCCNc1ncc2c(-c3ccc(F)cc3)nn(CC3CCC(N)CC3)c2n1` (centres undefined), the Potency in the experiment on C33A is 11.2 µM (active); in the experiment on CASKI, 10 µM (active); in the experiment on HeLa, 10 µM (active); in the experiment on Tov-21-G, 7.94 µM (active).
For the molecule `C=C(C)C(=O)OC1C(OC(C)=O)/C(C=O)=C\CC/C(CO)=C/C2OC(=O)C(=C)C21` (centres undefined), the Potency result in the experiment on C33A, with CASKI, with HeLa, in the experiment with JEG-3, with OV90 and in the experiment with PA-1 was “inactive” in each case. The Potency result in the experiment with SKOV3 and in the experiment with Tov112D was “inactive” each time.
On to `CC(C)(C)c1ccc(S(=O)(=O)NCc2ccc(C(=O)Nc3cccnc3)cc2)cc1`, for which the Potency in the experiment with C33A is 7.94 µM (active); with Es-2 it was 3.55 µM (active); in the experiment with HeLa, 1.78 µM (active); with JEG-3, 2.24 µM (active); in the experiment with OV90, 3.98 µM (active); with PA-1, 1.12 µM (active). In addition, the Potency with SKOV3 was 7.08 µM (active); with Tov-21-G it was 1.78 µM (active).
For `c1ccc(-c2csc(N3CCOCC3)n2)cc1`, the Potency entry in the experiment with C33A, with CASKI, in the experiment with Es-2, in the experiment on JEG-3, with OV90 and in the experiment on PA-1 was “inactive” each time. The Potency entry with SKOV3, with Tov-21-G and with Tov112D was “inactive” each time.
As for `N#Cc1cc(F)cc(-c2nc(-c3ccccn3)no2)c1`, the Potency entry in the experiment with C33A, in the experiment on CASKI, in the experiment with Hek293T and in the experiment with Tov112D was “inactive” each time.
With `COc1ccc(/C=C/C(=O)O[C@@H]2[C@@H](O)[C@H](C)O[C@@H](O[C@H]3[C@@H]4C=CO[C@@H](O[C@H]5O[C@@H](CO)[C@H](O)[C@@H](O)[C@@H]5O)[C@@H]4[C@@]4(CO)O[C@@H]34)[C@@H]2OC(C)=O)cc1`, the Potency result with C33A, in the experiment with Es-2, with HeLa, with Hek293T, with JEG-3 and in the experiment with OV90 was “inactive” in each case. Besides, the Potency entry in the experiment with PA-1, with SKOV3, with Tov-21-G and in the experiment on Tov112D was “inactive” each time.
For the molecule `COc1ccc(CCC(=O)c2c(O)cc(O)cc2O[C@@H]2O[C@H](CO)[C@@H](O)[C@H](O)[C@H]2O)cc1`, the Potency entry in the experiment with C33A, in the experiment with CASKI, in the experiment on HeLa, in the experiment with JEG-3, in the experiment on OV90 and with PA-1 was “inactive” each time. In addition, the Potency entry with Tov-21-G and with Tov112D was “inactive” throughout.
For `NC[C@@](O)(c1ccc(Cl)cc1)c1ccc(-c2cn[nH]c2)cc1`, the Potency in the experiment on C33A is 22.4 µM (active); with CASKI it was 28.2 µM (active); in the experiment with HeLa it was 25.1 µM (active); with Hek293T, 28.2 µM (active); with PA-1, 15.8 µM (active); in the experiment with SKOV3, 20 µM (active). Also, the Potency with Tov-21-G is 10 µM (active); in the experiment with Tov112D, 25.1 µM (active); in experiment [1] (HiBiT), 6.25 µM (active); in experiment [1] (Viability), 8.83 µM (active).
Regarding `N=c1nc2n(cc1F)C1OC(CO)C(O)C1O2` (centres undefined), the Potency entry with C33A, with CASKI, with HeLa, in the experiment with Hek293T, in the experiment on JEG-3 and in the experiment on Tov-21-G was “inactive” in each case. For the same molecule, the Potency in the experiment on PA-1 is 0.891 µM (active); in the experiment on Tov112D it was 1.41 µM (active).
On to `CC1CCC2C(C(=O)O)=COC(O[C@@H]3O[C@H](CO)[C@@H](O)[C@H](O)[C@H]3O)C12` (some centres undefined), for which the Potency result with C33A, with CASKI, with Es-2, with Hek293T, with OV90 and in the experiment on PA-1 was “inactive” each time. Also, the Potency result in the experiment with Tov-21-G and in the experiment on Tov112D was “inactive” each time.
For the molecule `CO[C@H]1C[C@@H]2CC[C@@H](C)[C@@](O)(O2)C(=O)C(=O)N2CCCC[C@H]2C(=O)O[C@H]([C@H](C)C[C@@H]2CC[C@H](n3cnnn3)[C@H](OC)C2)CC(=O)[C@H](C)/C=C(\C)[C@@H](O)[C@@H](OC)C(=O)[C@H](C)C[C@H](C)/C=C/C=C/C=C/1C`, the Potency result in the experiment on C33A, in the experiment with CASKI, with Es-2, in the experiment on HeLa, with JEG-3 and in the experiment with OV90 was “inactive” in each case. Moreover, the Potency entry in the experiment with PA-1, in the experiment with SKOV3 and with Tov112D was “inactive” throughout.
For `COc1ccc2[nH]c3c(-c4cccc5ccccc45)nccc3c2c1`, the Potency in the experiment on C33A was 2.82 µM (active); in the experiment with CASKI, 1.41 µM (active); in the experiment with Es-2, 1.58 µM (active); in the experiment on HeLa, 0.891 µM (active); with PA-1, 0.891 µM (active); with Tov112D, 1.41 µM (active).
On to `FC(F)(F)c1ccc(Nc2nc(-c3c(C(F)(F)F)nc4ccccn34)cs2)cc1`, for which the Potency in the experiment with C33A was 20 µM (active); with Es-2 it was 2 µM (active); with HeLa it was 0.891 µM (active); in the experiment on PA-1, 1.26 µM (active); with Tov112D, 0.708 µM (active). For the same molecule, the Potency result in the experiment with CASKI is “inactive”.
Consider `C=C1C(=O)OC2/C=C(\CO)CC/C=C(\C=O)CC(OC(=O)CC(C)C)C12` (centres undefined), for which the Potency result with C33A, in the experiment with CASKI, with HeLa, in the experiment with Hek293T, with JEG-3 and with OV90 was “inactive” throughout. In the experiment with Tov112D, the Potency result was “inactive”.
